Screening data as filed in PubChem BioAssay.
VHR inh abs: blocks human VHR1 dual specificity phosphatase | hit rate 0.52% among 290,000 | recombinant VHR phosphatase, pNPP absorbance | inhibition, % at 13.3 µM | AID 1654; in the data active = inhibition above about 50%
Target sequence (P51452 whole entry, looked up): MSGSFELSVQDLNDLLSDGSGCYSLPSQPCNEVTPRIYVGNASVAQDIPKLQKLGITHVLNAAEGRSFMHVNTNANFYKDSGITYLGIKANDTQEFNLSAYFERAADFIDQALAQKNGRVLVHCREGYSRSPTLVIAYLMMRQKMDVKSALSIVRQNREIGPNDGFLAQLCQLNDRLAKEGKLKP
CCHFV vOTU inh: blocks the CCHF virus ovarian tumor domain protease. CCHFV vOTU protease, Pep-AMC fluorescence. inhibition, % at 11.5 µM. hit rate 0.55% among 370,000; in the data active = inhibition above about 30%; note: 0% = vehicle wells with enzyme and 100% = no enzyme wells
RN4220 kill: kills Staphylococcus aureus RN4220; inhibition, % (no concentration beside the values); hit rate 0.33% among 330,000; S. aureus RN4220 growth, OD600, 16 h; in the data active = inhibition above about 85%;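 note: plate controls were untreated cells for no effect and reference antibiotic for full effect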
SSB-PriA inh: blocks PriA binding to SSB C-terminal tail | AlphaScreen SSBct-PriA binding, biotinylated peptide | inhibition, % at 33 µM | AID 1272365 | hit rate 0.6% among 430,000; in the data active = inhibition mostly above about 37%, no sharp cut-off; inactive = mostly below about 20%;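 note: plate controls were negative control peptide for no effect and reference peptide for full effect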
ugtP null kill: compounds lethal to S. aureus RN4220 ugtP deletion mutant; OD600 growth, 16 h; growth inhibition, % (no concentration beside the values); hit rate 0.54% among 330,000; in the data active = growth inhibition above about 68%;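 note: plate controls were untreated wells for no effect and antibiotic for full effect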
Active calls of the source: *; i = inactive; · = not tested or not shown; ! = a repeat was not active. Most compounds without a hit are left out; they make up all but 1.5% or so of the library.

SMILES | VHR inh abs | CCHFV vOTU inh | RN4220 kill | SSB-PriA inh | ugtP null kill
COCCN=c1scc(-c2cc(OC)ccc2OC)n1N=Cc1c[nH]c2ccccc12 | · | · | -3 | 66* | -5
CC1(C(=O)NS(=O)(=O)c2ccc(Cl)cc2)CCN1C(=O)C1(c2ccc(Cl)cc2)CC1 (centres undefined) | · | 12 | · | · | ·
COC(=O)[C@]12C[C@H](CC(=O)NCc3ccccc3)C(=O)N(Cc3ccco3)C1=C[C@H](C(C)C)O[C@@H]2C1CC1 | · | 11 | · | · | ·
O=[N+]([O-])c1ccc(O)c(C2=NNC(c3ccccc3F)C2)c1 (centres undefined) | 21 | -11 | 92* | -3 | 94*
COc1cc(COCC2CCN(S(=O)(=O)Cc3ccc(F)cc3)CC2)cc(OC)c1 | · | · | · | -14 | ·
CCOC(=O)N1CCN(c2ccc([N+](=O)[O-])cc2F)CC1C (centres undefined) | -7 | 10 | 8 | 12 | 0
COc1nccnc1OC1CCCN(C(=O)c2ccco2)C1 (centres undefined) | · | · | · | -10 | ·
O=C(NCc1cccs1)N1CCC(c2ccsc2)CC1 | · | · | · | -20 | ·
COc1ccc(C)cc1Nc1n[n+](-c2ccccc2)c(-c2ccc(NC(C)=O)cc2)s1 | 20 | -2 | 6 | 47* | -8
O=C(Nc1ccc(O)c(-c2nc3ccccc3s2)c1)c1cc(=O)c2ccccc2o1 | 53* | -1 | · | -2 | ·
COc1ccc(-c2ccc3c(c2)C2CC3CCN2Cc2ccc(OC(F)(F)F)cc2)cc1 (centres undefined) | · | -5 | -3 | -3 | 89*
CC1c2cccc(O)c2C(=O)C2C(=O)C3(O)C(=O)C(C(N)=O)C(=O)C(N(C)C)C3C(O)C21 (centres undefined) | · | · | 93* | · | 99*
CC(C)(C)c1ccc(OCCn2cnc(Cl)c2Cl)cc1 | · | · | · | 98* | ·
COc1ccc(NC(=O)CSc2cc(C)nc(-c3cccnc3)n2)cc1OC | · | · | · | -8 | ·
Cc1ccc(-c2csc(NC(=O)CSc3nc4ccccc4c(=O)n3CCCN(C)C)n2)cc1 | -6 | -3 | -13 | 55* | -6
CCCCn1c(=O)c(C(=O)Nc2cnccn2)c(O)c2ccccc21 | 12 | 8 | 68 | 2 | 83*
CCN(CCCNC(=O)c1[nH]c(C)c(C(C)=O)c1C)c1cccc(C)c1 | 15 | 7 | 0 | 40* | -1
COc1ccc(/C=C2\SC(=S)N(CCC(=O)Nc3ccc(C(=O)O)cc3)C2=O)cc1OC | 57* | · | 10 | -2 | 13
O=C(O)c1ccccc1NS(=O)(=O)c1ccc(NN=Cc2cccc(O)c2O)c([N+](=O)[O-])c1 | · | · | 21 | 6 | 2
CCN(CC)S(=O)(=O)c1ccc(Cl)c(C(=O)Nc2ccc(Cl)cc2[N+](=O)[O-])c1 | -1 | 3 | 14 | 43* | 4
COc1cccc(-c2c(C(=O)NN=Cc3ccncc3)nnn2-c2nonc2N)c1 | · | · | · | -1 | ·
CNC[C@H](Cc1ccccc1)NC[C@@H](Cc1cccc2ccccc12)NCCc1ccc(C)cc1 | 21 | 5 | · | 7 | ·
CCC(C(=O)NCCOc1ccc(F)cc1)c1ccccc1 (centres undefined) | · | · | · | -5 | ·
Cc1cccc(C(=O)NC(=S)NNC(=O)c2cccs2)c1 | 15 | -2 | 53 | -14 | 19
Cc1ccsc1C=NNc1cn[nH]c(=O)c1Cl | · | · | 10 | -14 | 2
SMILES | VHR inh abs | CCHFV vOTU inh | RN4220 kill | SSB-PriA inh | ugtP null kill
CN(C)C(CNC(=O)Cc1cccc2ccccc12)c1ccsc1 (centres undefined) | · | · | · | 3 | ·
CC1CCN(c2ccc(C(=O)Nc3ccc4c(c3)OCO4)cc2[N+](=O)[O-])CC1 | 10 | 17 | -10 | 39* | -10
CC(=O)N(N=C1Sc2ccccc2C1=O)c1ccc(C)cc1C | · | · | -1 | 29 | 5
Oc1ccc(CSCc2ccccc2)c2cccnc12 | · | · | · | 10 | ·
CCN1C(c2ccccc2)C(C)C(=O)C(C)C1c1ccccc1 (centres undefined) | -18 | -8 | -13 | 1 | 91*
Cc1cc2cc(CN(Cc3ccc4c(c3)OCO4)C(=O)c3cnccn3)c3nnnn3c2cc1C | 28 | -2 | 5 | 39* | 0
c1cc2c(cc1CNc1ccc(N3CCOCC3)cc1)OCO2 | · | 6 | 6 | 48* | 1
O=C(NCCN1CCOCC1)C1CC(=O)N(c2ccc(Cl)cc2)C1 (centres undefined) | 50* | -7 | 5 | -10 | 5
C#CCOCCOCCOCCNc1nc(N2CCN(C(=O)C(Cc3cc4ccccc4[nH]3)n3cc(C(N)C(C)CC)nn3)CC2)nc(N2CCN(C(=O)C(Cc3cc4ccccc4[nH]3)n3cc(C(N)C(C)CC)nn3)CC2)n1 (centres undefined) | 0 | · | · | 43* | ·
Cc1cc(NC(=O)C(=O)NCCN2CCN(c3ccc(F)cc3)CC2)no1 | · | · | · | -21 | ·
CCC(C(=O)NCC1CCCO1)N(C(=O)CNS(=O)(=O)c1ccccc1)c1ccc(F)cc1 (centres undefined) | 7 | -2 | 2 | -21 | 7
C=CCOc1ccc2c(c1)CCC1C2CCC2(C)C(O)C(O)CC12 (centres undefined) | · | 11 | -8 | 7 | 84*
O=C(NCCCn1ncccc1=O)c1ccc(Br)o1 | · | · | · | -3 | ·
CCCCCCCCCCCCCCCC[n+]1ccc(C(N)=O)cc1 | -14 | 29 | 100* | 0 | 100*
Oc1ccc(Cn2ccnc2)c2cccnc12 | 15 | -12 | 0 | 99* | -7
ON=Cc1cc(Br)cc(Br)c1OCc1ccccc1 | · | · | -12 | -14 | 91*
O=C(NC1C/C=C\C(c2ccccc2)N(c2ccccc2)C(=O)C1)OCC1c2ccccc2-c2ccccc21 (centres undefined) | · | · | · | -2 | ·
O=S(=O)(Nc1cccc(-c2nc3cccnc3s2)c1)c1ccc2c(c1)OCCO2 | 2 | 13 | 8 | 2 | 93*
S=C(Nc1ccc(Br)cc1)c1nc2ccccc2s1 | · | · | · | 7 | ·
Cc1cc(C)c(S(=O)(=O)N2CCOC2CNC(=O)C(=O)NCCCn2ccnc2)c(C)c1 (centres undefined) | 5 | 3 | 3 | 50* | 7
Cc1ccc(O)c2ncccc12 | · | · | · | 36 | ·
COc1cccc(CN2CC(C(=O)N3CCCCCCC3)CCC2=O)c1 (centres undefined) | -31 | -10 | 2 | -2 | 2
O=C(Nc1ccc2c(c1)N(C(=O)C1CC1)CC2)c1ccc(C(F)(F)F)cc1 | · | · | · | 0 | ·
Cc1ccc(-n2c(Cc3cccn3C)nnc2SCC(=O)Nc2ccc3c(c2)OCO3)cc1 | 28 | 0 | 4 | 39* | 1
Cc1cc(C)c2c(c1)c(-c1ccccc1)c(-c1ccccc1)n2C[C@@H](O)CNC1CCCC1 | · | · | · | 45* | ·
SMILES | VHR inh abs | CCHFV vOTU inh | RN4220 kill | SSB-PriA inh | ugtP null kill
Cc1cc(N2CCCCC2)nc(CNC(=O)c2ccccc2Cl)n1 | · | · | · | -6 | ·
Cc1cc2ccccn2c1C(=O)c1ccc(N/N=C/c2ccc(C(=O)O)cc2)c([N+](=O)[O-])c1 | 83* | -1 | · | i | ·
CN(C)S(=O)(=O)N1CCC(S(=O)(=O)c2nncn2C)CC1 | · | · | · | -14 | ·
CN(c1ccccc1)S(=O)(=O)c1ccc(C(=O)N2CC(Oc3nc4ccccc4s3)C2)cc1 | · | · | · | -17 | ·
COc1ccc(Cl)cc1C(=O)N1CCN(c2ncncc2C)CC1 | · | · | · | 10 | ·
O=C(Nc1nc(-c2ccccn2)cs1)c1cc(F)cc(F)c1 | · | · | · | 17 | ·
